Screening results (PubChem BioAssay)
A selection: hits, their analogues and other compounds. The true share with any hit is near 4.1%.
FAS TE block = FAS thioesterase domain inhibitors, primary screen, biochemical, fluorescence intensity, uHTS; recombinant FAS-TE, OMFH fluorogenic substrate, fluorescence endpoint; inhibition, % at 15 µM; 360,000 tested, 0.67% active; AID 602261, 2012;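 active = compounds whose normalised, plate-corrected inhibition of enzyme fluorescence in the single-dose primary screen is 50% or more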;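 note: 0% = DMSO with enzyme and 100% = substrate without enzyme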
p-CIP stab down = p/CIP-EGFP fusion destabilizers, primary screen, fluorescence, F442A cells | Q05BA5 | 16 h | decrease of EGFP signal, % at 10 µM | 290,000 tested, 0.01% active | AID 1984, 2009;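 active = EGFP signal decrease of at least 30% at 10 µM or well 3 SD below plate mean, unless failing retest; inactive = the rest, including hits failing retest or dose response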
NR3A LBD binder = binders of NR3A ligand-binding domain, primary screen, biophysical, differential scanning fluorimetry, uHTS; Glutamate receptor ionotropic, NMDA 3A (GRIN3A) ligand-binding domain; NR3A LBD differential scanning fluorimetry, Tm shift; 0% = protein alone, 100% = glycine-bound protein; Tm shift relative to glycine control, % at 25 µM; 340,000 tested, 2.5% active;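 active = melting temperature shift of at least 10% of the positive control shift, at one fixed dose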
MPTP inh = mitochondrial permeability transition pore inhibitors, primary screen, biochemical, isolated mouse mitochondria, absorbance; Ca2+ swelling absorbance, 30 min; inhibition, % at 10 µM; 360,000 tested, 1.4% active; AID 602449, 2012;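 active = inhibition of 50% or more, scaled per plate between neutral and stimulator controls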;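 note: 0% = DMSO wells given calcium and 100% = 1 mM EGTA wells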
beta cell repl = inducers of MIN6 beta-cell proliferation, primary screen, ATP luminescence, uHTS | MIN6 cells proliferation, ATPlite luminescence, 48 h; cells starved in 0.2% serum; 100% = growth in 10% serum | proliferation, % at 10 µM | AID 2380, 2010 | 330,000 tested, 0.29% active;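 active = compounds whose signal lies at least 3.5 SD above the mean of all wells on their plate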;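 note: 0% = DMSO-treated cells in low-serum medium and 100% = 10% serum control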
MPTP counter = fluorescence retest of MPTP screen hits in isolated mitochondria, single concentration | membrane potential, Rhodamine 123 fluorescence | shares compounds with MPTP inh | 5,000 tested, 78% active | inhibition, % at 10 µM; in the data active = inhibition above about 22%;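 note: 0% = DMSO vehicle and 100% = positive control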
MPTP swell DR = mitochondrial permeability transition pore inhibitors, dose response, biochemical, absorbance, uHTS hits; shares compounds with MPTP inh; isolated mitochondria swelling; IC50, µM; 780 tested, 58% active; in the data active = IC50 below about 20 µM
MPTP cs DR = fluorescent counter-screen in isolated mitochondria, dose response, counter-screen for MPTP inhibitor project, biochemical, fluorescence, uHTS hits. isolated mitochondria counterscreen, fluorescence read-out. 780 tested, 49% active. shares compounds with MPTP inh. IC50, µM; in the data active = IC50 below about 80 µM
* marks the source's active call; other numbers are inactive results; i = inactive; / = no result shown.

SMILES	FAS TE block	p-CIP stab down	NR3A LBD binder	MPTP inh	beta cell repl	MPTP counter	others
COc1ccc(NC(=S)NCc2cccnc2)cc1	0	2	0	0	-2	/
Cc1cccc(CSc2nc3c(c(-c4cccs4)c2C#N)CN(C)CC3)c1	6	-12	-5	0	-5	/
CCOC(=O)c1c(C)oc(NC(=O)COc2ccc(Cl)cc2C)c1C#N	13	-6	1	70*	0	51*
CCN(CC)c1ccc2c(-c3ccc(S(=O)(=O)O)cc3S(=O)(=O)[O-])c3ccc(=[N+](CC)CC)cc-3oc2c1	-72	-498	-437	64*	2	1
CC(C)(C)c1ccc(OCc2ccc(C(=O)NCc3cccnc3)o2)cc1	-134	-8	-1	85*	-6	68*
Cc1ccc(Nc2nc(-c3sc(C)nc3C)cs2)cc1	17	-4	-11	0	-3	/
O=C(Nc1cc(Sc2nc3ccccc3s2)cc([N+](=O)[O-])c1)c1ccccc1	17	-5	9	90*	-5	73*
Nn1c(Nc2ccccc2)nc2ccccc21	-3	4	-2	2	-3	/
O=c1c2c(nc3c(-c4cccc(Br)c4)c[nH]n13)CCCC2	6	-5	0	58*	-6	73*
Fc1ccccc1C1c2cccn2CCN1C(=S)Nc1cccc(Br)c1 (stereo not given)	-3	5	0	3	-4	/
O=C(COc1ccc(Nc2ccccc2)cc1)Nc1ccncc1	1	/	5	26	-8	/
COc1ccc(-c2ccc(C(=O)NCc3ccncc3)c3occc23)c(C)c1	-6	/	/	92*	/	112*
O=C(Nc1nc2ccccc2s1)c1ccc(F)cc1	4	7	0	-1	-4	/
COC(=O)c1ccc(NC(=O)N2CCCC(C(=O)c3ccccc3OC)C2)cc1 (stereo not given)	0	-22	6	70*	-1	75*
CCOC(=O)COc1ccccc1/C=N\NC(=O)c1cc2c(ccc3ccccc32)o1	24	-19	0	-1	0	/
O=C(Nc1ccccc1)OC[C@@H]1C=CS(=O)(=O)N1Cc1ccc(Br)cc1	4	/	/	8	/	/
S=C(NCc1ccccn1)NN=Cc1ccccn1	-6	/	0	0	/	/
CN(C)CCNC(=O)c1cc2c(s1)-c1ccccc1OC2	-5	-4	0	60*	-2	-6	MPTP swell DR=14*;MPTP cs DR=>80
COc1cc(NC(=O)Nc2cccc([N+](=O)[O-])c2)cc(OC)c1	26	-4	29*	98*	-5	89*
Cc1csc2ncnc(N3CCN(C(=O)Nc4ccc(OC(F)(F)F)cc4)CC3)c12	30	-13	4	90*	-3	89*
O=C(Nc1cccc(-c2cccc(F)c2)c1)C1CCN(C2CCC2)CC1	-2	-2	0	64*	-7	-8	MPTP swell DR=7.7*;MPTP cs DR=58*
CC(Oc1ccc(Cl)cc1Cl)C(=O)Nc1ccc2oc(-c3ccncc3)nc2c1 (stereo not given)	19	-5	-2	74*	0	83*
CC1CCc2c(sc3nc(C4CC4)nc(N4CCN(C(=O)c5ccco5)CC4)c23)C1 (stereo not given)	26	/	5	64*	-3	68*
CC(=O)Nc1nc(-c2ccc3c(c2)CCN3S(C)(=O)=O)cs1	-2	16	-5	0	-2	/
CCOc1ccc(NC(=O)Nc2ccc3nsnc3c2)cc1	-1	-7	26*	91*	-2	89*
SMILES	FAS TE block	p-CIP stab down	NR3A LBD binder	MPTP inh	beta cell repl	MPTP counter	others
Cc1nn(Cc2noc(C(=O)NC3CCC(C)CC3)n2)c(C)c1Br (stereo not given)	-5	17	1	59*	-8	58*
CCOC(=O)c1ccc(NC(=S)NCCC2=CCCCC2)cc1	20	-9	13*	77*	-5	86*
Cc1ccc2nc(-c3ccc(C#N)cc3)c(Cc3ccccc3)n2c1	15	/	/	0	/	/
COC(=O)c1nc[nH]c1[N+](=O)[O-]	-6	/	0	-1	/	/
O=C(N/N=C/c1cccc(Oc2ccccc2)c1)c1cccc(Br)c1	17	-6	1	67*	-4	75*
COc1ccc(/C=N/NC(=O)c2cccc([N+](=O)[O-])c2)cc1OC	-5	-7	2	0	2	/
O=C1NC(=Nc2ccc(Cl)cc2)/C(=C/c2ccco2)S1	2	-1	0	79*	0	56*
Cc1[nH]c2ccccc2c1C(=O)C(=O)N1CCOCC1	-5	10	-1	-2	4	/
CCc1c(-c2ccc(OC)cc2)ncn1Cc1cccc(-c2ccccc2)c1	/	/	/	-1	/	/
CC1(C)CC(NC(=O)c2ccc(Cl)c(S(=O)(=O)N(Cc3ccccc3)c3ccccc3)c2)CC(C)(C)N1	-4	/	3	97*	-7	-20
Cc1ccc(C)c(NC(=O)CC2Oc3ccccc3NC2=O)c1 (stereo not given)	1	0	0	0	2	/
COc1ccc(Br)cc1S(=O)(=O)NNC(=O)c1c(C)nc2ccccn12	-2	-11	0	0	-2	/
NCC12CC3CC(C1)CC(c1ccc(Cl)cc1)(C3)C2	-44	-14	-4	75*	-5	-13	MPTP swell DR=3.7*;MPTP cs DR=42*
Cc1ccc(Cc2c(-c3ccccc3)nc3c(Cl)cc(C(F)(F)F)cn23)cc1	-6	/	/	2	/	/
CC(C)(C(=O)N1CCC1(C)C(=O)NS(=O)(=O)c1ccccc1Cl)c1ccccc1 (stereo not given)	-5	/	/	1	/	/
CN1CCN(C(c2ccc(Cl)cc2)c2cc(Cl)c3cccnc3c2O)CC1 (stereo not given)	7	-21	34*	75*	0	-23
COc1ccc(CN(C)C(=O)c2ccc(NC(=O)CC3SC(N4CCCCC4)=NC3=O)cc2)c(OC)c1 (stereo not given)	-3	/	0	0	/	/
O=C(c1ccc(O)cc1)c1ccc(C(=O)c2ccc(O)cc2)cc1	-24	8	-3	69*	-3	34*
O=C(CSCc1ccc(Cl)cc1)NCCSCc1ccco1	10	17	0	1	0	/
CNC(=O)Nc1cc(C(F)(F)F)cc(C(F)(F)F)c1	-1	-14	-1	64*	-5	94*
C1CCCN(c2nc3nonc3nc2N2CCCCCC2)CC1	3	-19	2	-1	0	/
COC(=O)c1cc(OC)c(OC)cc1NC(=S)Nc1cccc(Cl)c1	2	-18	0	91*	0	110*
